# Reference: PubChem BioAssay (NCATS)
# Inconclusive results are not listed. A call without a number means that no potency is given here. Calls of active or inactive are those of the source. Unless noted, calls follow the shape of the dose curve; as a rule, active = well fitted curve in the direction sought with a large enough effect; inconclusive = small, poorly fitted or top-dose-only effect, or another doubt; inactive = no such curve, though single readings can be large; an effect the other way counts as inactive or inconclusive.
# How the values were obtained:
# [1] = target: D(1A) dopamine receptor (Homo sapiens) (UniProt P21728); assay: HTS Assay for Allosteric Agonists of the Human D1 Dopamine Receptor: Primary Screen for Agonists (AID 488981); also: potency is read from the fitted curve at half-maximal effect
# D(1A) dopamine receptor (Homo sapiens), sequence (P21728 whole entry, looked up): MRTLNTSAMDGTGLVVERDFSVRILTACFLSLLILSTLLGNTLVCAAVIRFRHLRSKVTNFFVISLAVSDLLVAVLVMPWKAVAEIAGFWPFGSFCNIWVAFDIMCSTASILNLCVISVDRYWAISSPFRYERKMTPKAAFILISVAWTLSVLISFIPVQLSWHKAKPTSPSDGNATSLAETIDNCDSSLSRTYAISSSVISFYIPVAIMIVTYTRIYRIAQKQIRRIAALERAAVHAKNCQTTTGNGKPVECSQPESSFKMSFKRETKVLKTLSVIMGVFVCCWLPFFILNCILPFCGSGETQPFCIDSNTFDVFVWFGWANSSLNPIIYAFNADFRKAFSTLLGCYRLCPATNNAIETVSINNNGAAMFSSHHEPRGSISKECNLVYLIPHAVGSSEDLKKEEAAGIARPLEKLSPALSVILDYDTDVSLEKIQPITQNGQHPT
# Outline: (§1)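 Calcium flux in an inducible, force-coupled HEK293 Trex D1 line (overnight at 30 C): agonist mode is the 180 s kinetic read after compound; potentiator mode is the following 180 s read after dopamine at EC20.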
# [2] = target: D(1A) dopamine receptor (Homo sapiens) (UniProt P21728); assay: HTS Assay for Allosteric Agonists of the Human D1 Dopamine Receptor: Primary Screen for Potentiators (AID 488982); also: potency is read from the fitted curve at half-maximal effect
# Outline: as §1
# [3] = Validation screen for small molecules that induce genotoxicity in human embryonic kidney (HEK293T) cells expressing luciferase-tagged ELG1 (AID 493106)
# Outline: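 HEK293T cells expressing luciferase-tagged ELG1, 2,000 cells/well, exposed to compound 16 hr at 37 °C, 5% CO2. Luciferase read after ONE-Glo, 30 min at room temperature; increased signal indicates genetic stress.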
# [4] = Nrf2 qHTS screen for inhibitors: Validation (AID 493153; active = well fitted inhibition curve with a large enough effect in the main read-out, with a control signal flat, not every such curve was filed as active); conditions: Potency: luciferase luminescence; viability change: measured here: cytotoxicity max response
# Outline: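 A549 cells carrying ARE-firefly luciferase reporter, 5000 cells/well in 5% FBS OPTI-MEM, treated with compound over a concentration series for 18-24 h at 37 C. Luciferase luminescence gave Nrf2 activity; CellTiter-Fluor fluorescence gave viability.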
# [5] = qHTS for Inhibitors of Cell Surface uPA Generation: Validation Assay (AID 493164)
# Outline: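 RAW 264.7 cells (4000/well) were plated overnight, then exposed for 18 h at 37 C, 5% CO2 to compounds in a 7-point 1:5 titration (2.45 nM–38.3 uM final). Intracellular ATP was read by ATP-Lite luminescence.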
# [6] = target: Peptidyl-prolyl cis-trans isomerase NIMA-interacting 1 (Homo sapiens) (UniProt Q13526); assay: qHTS Validation Assay to Find Inhibitors of Pin1 (AID 504536; active = well fitted inhibition curve with a large enough effect in the polarisation, with a control signal flat, not every such curve was filed as active; the % refers to the polarisation)
# Peptidyl-prolyl cis-trans isomerase NIMA-interacting 1 (Homo sapiens), sequence (Q13526 whole entry, looked up): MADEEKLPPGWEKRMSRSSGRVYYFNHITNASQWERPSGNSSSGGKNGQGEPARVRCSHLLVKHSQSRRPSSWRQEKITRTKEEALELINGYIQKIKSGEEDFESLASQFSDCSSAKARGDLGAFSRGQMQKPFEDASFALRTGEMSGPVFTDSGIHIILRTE
# Outline: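 Fluorescence polarization competition: compounds (titration) displace HiFluor-488-labeled Pin1-1b peptide from Pin1 (0.3 uM final) in pH 7.5 HEPES buffer with DTT, 10 min at room temperature; %Activity normalized to no-enzyme wells, curves fitted.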
# [7] = target: Phosphoglycerate kinase, glycosomal (Trypanosoma brucei brucei) (UniProt P07378); assay: qHTS Validation Assay to Find Inhibitors of Phosphoglycerate Kinase (AID 504547)
# Phosphoglycerate kinase, glycosomal (Trypanosoma brucei brucei), sequence (P07378 whole entry, looked up): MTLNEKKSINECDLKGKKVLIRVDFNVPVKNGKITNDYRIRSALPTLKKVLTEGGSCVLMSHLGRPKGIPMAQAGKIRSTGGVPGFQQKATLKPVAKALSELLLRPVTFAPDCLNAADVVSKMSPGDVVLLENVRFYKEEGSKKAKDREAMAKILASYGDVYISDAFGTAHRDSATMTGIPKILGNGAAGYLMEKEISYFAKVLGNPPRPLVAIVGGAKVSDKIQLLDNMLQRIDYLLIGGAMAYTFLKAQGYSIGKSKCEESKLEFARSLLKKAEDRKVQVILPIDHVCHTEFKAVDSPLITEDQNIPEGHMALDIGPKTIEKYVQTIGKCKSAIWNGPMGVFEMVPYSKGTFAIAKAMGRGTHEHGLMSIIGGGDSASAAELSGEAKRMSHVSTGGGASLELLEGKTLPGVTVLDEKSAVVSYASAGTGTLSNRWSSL
# Outline: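 Inhibition of the enzyme is judged by a Kinase-Glo Plus luminescent signal following a one-hour incubation at room temperature. Because 1,3-BPG is unstable, it is made in situ by GAPDH at 100nM final; no-PGK wells define the baseline.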
# [8] = target: phosphoglycerate mutase (Leishmania major) (UniProt Q4Q090); assay: qHTS Validation Assay to Find Inhibitors of Phosphoglycerate Mutase (AID 504548); conditions: Potency: inhibition qHTS; also: potency is read from the fitted curve at half-maximal effect
# phosphoglycerate mutase (Leishmania major), sequence (Q4Q090 1-553): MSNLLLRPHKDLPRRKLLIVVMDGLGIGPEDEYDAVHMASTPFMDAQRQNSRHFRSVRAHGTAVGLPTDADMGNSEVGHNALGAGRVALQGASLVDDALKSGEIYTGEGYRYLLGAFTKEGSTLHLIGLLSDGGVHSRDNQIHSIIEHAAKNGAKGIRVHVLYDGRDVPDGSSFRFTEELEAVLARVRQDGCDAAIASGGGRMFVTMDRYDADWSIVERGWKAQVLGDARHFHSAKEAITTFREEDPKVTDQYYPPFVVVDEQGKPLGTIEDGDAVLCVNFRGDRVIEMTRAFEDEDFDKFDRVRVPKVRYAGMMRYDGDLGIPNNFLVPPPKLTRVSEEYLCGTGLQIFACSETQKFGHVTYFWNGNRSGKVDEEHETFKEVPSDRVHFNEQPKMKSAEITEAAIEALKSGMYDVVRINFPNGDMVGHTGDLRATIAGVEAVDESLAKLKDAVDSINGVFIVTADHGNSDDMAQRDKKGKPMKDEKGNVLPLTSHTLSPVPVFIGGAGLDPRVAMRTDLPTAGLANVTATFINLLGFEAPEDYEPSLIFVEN
# Outline: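 L. major PGAM (1.25nM final) was added to substrate buffer and pinned compound, incubated 45 minutes at room temperature, then Kinase-GloPlus added; luminescence read after 10 minutes. Buffer: 100 mM TEA pH 7.6, 5 mM MgCl2, 0.01% Tween-20.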
# [9] = target: Ubiquitin carboxyl-terminal hydrolase 1 (Homo sapiens) (UniProt O94782); assay: Inhibitors of USP1/UAF1: Pilot qHTS (AID 504865); also: nearly all actives have a fitted effect of over 35% in size; also: potency is read from the fitted curve at half-maximal effect
# Ubiquitin carboxyl-terminal hydrolase 1 (Homo sapiens), sequence (O94782 whole entry, looked up): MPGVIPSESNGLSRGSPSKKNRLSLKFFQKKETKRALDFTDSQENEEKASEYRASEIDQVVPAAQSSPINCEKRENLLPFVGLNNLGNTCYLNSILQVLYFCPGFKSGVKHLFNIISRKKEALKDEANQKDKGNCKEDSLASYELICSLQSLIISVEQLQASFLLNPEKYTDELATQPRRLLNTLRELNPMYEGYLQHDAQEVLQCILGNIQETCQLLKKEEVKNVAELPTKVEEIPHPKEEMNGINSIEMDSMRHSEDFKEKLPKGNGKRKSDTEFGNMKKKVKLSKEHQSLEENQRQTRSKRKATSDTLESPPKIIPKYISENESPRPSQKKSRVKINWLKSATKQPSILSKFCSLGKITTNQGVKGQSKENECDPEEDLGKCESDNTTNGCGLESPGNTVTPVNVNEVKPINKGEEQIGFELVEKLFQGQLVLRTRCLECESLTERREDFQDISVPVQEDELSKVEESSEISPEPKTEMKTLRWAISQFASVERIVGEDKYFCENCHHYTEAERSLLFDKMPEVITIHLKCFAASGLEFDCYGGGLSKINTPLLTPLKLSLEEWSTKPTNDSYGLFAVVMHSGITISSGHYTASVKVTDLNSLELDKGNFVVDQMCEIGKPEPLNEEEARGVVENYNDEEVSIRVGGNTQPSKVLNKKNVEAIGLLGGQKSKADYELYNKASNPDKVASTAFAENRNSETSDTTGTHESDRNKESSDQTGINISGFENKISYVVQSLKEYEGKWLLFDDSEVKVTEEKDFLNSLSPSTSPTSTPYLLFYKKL
# Outline: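 Deubiquitinase activity followed as kinetic rhodamine fluorescence release from 150 nM Ub-Rho. 1 nM USP1/UAF1 with compound, after 15 min room-temperature preincubation, in HEPES pH 7.8 buffer containing TCEP, EDTA, BSA and Tween-20.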
# [10] = qHTS for Inhibitors of ATXN expression: Validation of Cytotoxic Assay (AID 588349); also: potency is read from the fitted curve at half-maximal effect
# Outline: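 HEK293 cells treated with titrated compound for 72 hr at 37 degrees C; viability read as intracellular ATP by CellTiter Glo luminescence.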
# [11] = qHTS for Inhibitors of ATXN expression: Validation (AID 588378); also: nearly all actives have a fitted effect of over 75% in size; also: potency is read from the fitted curve at half-maximal effect
# Outline: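 Luciferase luminescence (Bright-Glo) from an ATXN2-FFLuc HEK293 line after 24 h compound exposure at 37 °C, preceded by a CellTiter-Fluor fluorescence viability read. Serial dilutions of a reference ATXN2 inhibitor and a luciferase inhibitor served as controls.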
# [12] = target: D(1A) dopamine receptor (Homo sapiens) (UniProt P21728); assay: HTS Assay for Allosteric Agonists of the Human D1 Dopamine Receptor: Primary Screen for Antagonists (AID 488983);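 also: calcium flux response to an EC80 dopamine challenge measured with no-wash dye; nearly all actives have a fitted effect of over 65% in size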
# Outline: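 Tetracycline-induced HEK293 T-REx D1 line, force-coupled to calcium flux, read with no-wash calcium dye. Compound added after 10 s baseline, read 180 s for agonism, then EC80 dopamine added and read a further 180 s.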
# [13] = target: ATPase family AAA domain-containing protein 5 (Homo sapiens) (UniProt Q96QE3); assay: Validation screen for small molecules that inhibit ELG1-dependent DNA repair in human embryonic kidney (HEK293T) cells expressing luciferase-tagged ELG1 (AID 493107); also: nearly all actives have a fitted effect of over 70% in size; also: potency is read from the fitted curve at half-maximal effect
# ATPase family AAA domain-containing protein 5 (Homo sapiens), sequence (Q96QE3 whole entry, looked up, the tested form may be a part): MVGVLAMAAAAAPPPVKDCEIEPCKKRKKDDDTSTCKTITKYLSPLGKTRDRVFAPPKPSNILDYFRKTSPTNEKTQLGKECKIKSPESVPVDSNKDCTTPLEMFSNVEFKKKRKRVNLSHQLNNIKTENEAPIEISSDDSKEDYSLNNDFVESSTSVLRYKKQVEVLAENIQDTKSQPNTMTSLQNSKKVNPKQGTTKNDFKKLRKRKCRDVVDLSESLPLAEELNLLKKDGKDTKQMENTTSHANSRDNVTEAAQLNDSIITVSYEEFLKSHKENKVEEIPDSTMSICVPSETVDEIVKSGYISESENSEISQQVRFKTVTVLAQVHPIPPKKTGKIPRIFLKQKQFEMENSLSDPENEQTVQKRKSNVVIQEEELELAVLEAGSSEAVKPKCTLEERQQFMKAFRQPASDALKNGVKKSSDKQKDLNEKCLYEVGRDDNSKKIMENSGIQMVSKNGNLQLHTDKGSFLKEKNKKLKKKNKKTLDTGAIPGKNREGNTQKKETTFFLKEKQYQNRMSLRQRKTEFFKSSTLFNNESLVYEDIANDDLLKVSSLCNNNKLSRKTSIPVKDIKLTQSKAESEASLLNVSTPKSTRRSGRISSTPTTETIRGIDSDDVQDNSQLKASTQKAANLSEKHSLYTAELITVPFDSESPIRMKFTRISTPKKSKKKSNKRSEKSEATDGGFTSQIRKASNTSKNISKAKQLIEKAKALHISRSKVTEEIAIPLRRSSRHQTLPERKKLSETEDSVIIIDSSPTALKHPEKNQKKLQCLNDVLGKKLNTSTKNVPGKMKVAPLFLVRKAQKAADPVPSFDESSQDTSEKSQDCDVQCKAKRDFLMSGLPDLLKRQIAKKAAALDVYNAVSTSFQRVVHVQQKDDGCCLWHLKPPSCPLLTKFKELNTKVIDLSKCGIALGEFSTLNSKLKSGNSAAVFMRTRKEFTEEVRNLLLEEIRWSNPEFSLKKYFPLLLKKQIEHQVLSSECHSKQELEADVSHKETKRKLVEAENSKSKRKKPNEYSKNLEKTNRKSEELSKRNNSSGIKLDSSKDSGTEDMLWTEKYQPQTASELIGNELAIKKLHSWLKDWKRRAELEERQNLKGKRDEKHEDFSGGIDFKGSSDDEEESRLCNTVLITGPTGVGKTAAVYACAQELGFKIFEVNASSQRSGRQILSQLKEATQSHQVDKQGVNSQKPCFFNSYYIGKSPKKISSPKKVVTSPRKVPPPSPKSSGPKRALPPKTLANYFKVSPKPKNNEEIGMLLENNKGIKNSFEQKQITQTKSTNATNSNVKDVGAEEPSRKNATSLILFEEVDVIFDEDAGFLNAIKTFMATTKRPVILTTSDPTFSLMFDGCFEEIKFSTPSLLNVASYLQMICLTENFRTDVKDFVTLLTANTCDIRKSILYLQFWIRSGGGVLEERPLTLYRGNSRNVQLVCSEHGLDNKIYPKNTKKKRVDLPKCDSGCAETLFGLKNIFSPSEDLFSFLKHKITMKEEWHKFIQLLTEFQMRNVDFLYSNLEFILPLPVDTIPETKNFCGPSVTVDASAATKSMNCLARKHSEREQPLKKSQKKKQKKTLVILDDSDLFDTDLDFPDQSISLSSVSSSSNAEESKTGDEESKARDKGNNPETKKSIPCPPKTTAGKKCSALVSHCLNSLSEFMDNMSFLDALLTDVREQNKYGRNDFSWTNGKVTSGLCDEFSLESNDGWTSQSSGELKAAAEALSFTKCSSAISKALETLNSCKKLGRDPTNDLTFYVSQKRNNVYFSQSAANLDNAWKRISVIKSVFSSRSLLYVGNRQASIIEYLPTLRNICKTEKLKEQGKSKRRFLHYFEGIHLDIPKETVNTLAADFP
# Outline: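 HEK293T cells expressing luciferase-tagged ELG1, 2,000 per well, treated with 5-fluorouridine plus compound for 16 h at 37 C. ONE-Glo luminescence after 30 min at room temperature reports ELG1 reporter level.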
# [14] = target: Thyrotropin-releasing hormone receptor (Homo sapiens) (UniProt P34981); assay: qHTS for Small Molecule Agonists and Allosteric Enhancers of Human TRH Receptor: Validation Screen for Agonists (AID 493127;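 active = calcium activation more than 3 SD above the typical response in the agonist read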); conditions: TRH receptor agonist cell assay; at 2 µM; stronger effect = higher value
# Thyrotropin-releasing hormone receptor (Homo sapiens), sequence (P34981 whole entry, looked up): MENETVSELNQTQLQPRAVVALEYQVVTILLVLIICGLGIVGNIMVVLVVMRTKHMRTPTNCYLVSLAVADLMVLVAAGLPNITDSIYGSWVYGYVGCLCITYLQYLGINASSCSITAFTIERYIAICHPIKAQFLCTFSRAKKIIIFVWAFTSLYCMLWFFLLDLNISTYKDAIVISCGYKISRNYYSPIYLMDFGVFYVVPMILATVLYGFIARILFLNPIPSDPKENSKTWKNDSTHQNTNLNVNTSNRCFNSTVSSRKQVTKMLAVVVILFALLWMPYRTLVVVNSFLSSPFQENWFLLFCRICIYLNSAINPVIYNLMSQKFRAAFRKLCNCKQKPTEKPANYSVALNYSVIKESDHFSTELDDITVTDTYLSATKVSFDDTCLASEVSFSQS
# Outline: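 TRHR cells loaded with fluo-8 calcium dye; FDSS kinetic fluorescence (Ex 480/Em 530) read at 1 s/cycle after 23 nL compound addition. Agonist-mode calcium response recorded before the 10 nM TRH (EC20) addition.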
# [15] = target: Galactokinase (Homo sapiens) (UniProt P51570); assay: qHTS Validation Assay for Inhibitors of Human Galactokinase (GALK) (AID 493189)
# Galactokinase (Homo sapiens), sequence (P51570 whole entry, looked up): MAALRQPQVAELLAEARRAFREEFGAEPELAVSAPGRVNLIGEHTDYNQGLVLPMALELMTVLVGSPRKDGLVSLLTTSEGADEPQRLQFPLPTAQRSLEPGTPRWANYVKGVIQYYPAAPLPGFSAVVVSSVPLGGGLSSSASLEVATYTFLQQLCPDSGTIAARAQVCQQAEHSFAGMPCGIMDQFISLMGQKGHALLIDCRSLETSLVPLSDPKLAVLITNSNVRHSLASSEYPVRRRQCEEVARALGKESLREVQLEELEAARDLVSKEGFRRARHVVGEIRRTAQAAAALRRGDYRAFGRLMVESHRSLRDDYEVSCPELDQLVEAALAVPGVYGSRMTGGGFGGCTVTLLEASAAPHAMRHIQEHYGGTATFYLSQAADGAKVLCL
# Outline: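 Inhibition was measured as remaining ATP, detected by luciferase luminescence after a 1 h room-temperature reaction. Final conditions: 5 nM GALK, 100 uM galactose, 35 uM ATP, pH 8.0 HEPES buffer.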
# [16] = Validation screen for small molecules that induce DNA re-replication in SW480 colon adenocarcinoma cells (AID 504364)
# Outline: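 SW480 cells (250/well) exposed 48 h at 37 C, 5% CO2, then Hoechst-stained 40 min. Nuclear DNA content imaged by fluorescence scanning (405 nm excitation, 500-530 nm emission); re-replication scored as increased nuclei with elevated intensity.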
SMILES,Potency [1],Potency [2],Potency [3],Potency [4],viability change [4],outcome [5],Potency [6],Potency [7],Potency [8],Potency [9],Potency [10],Potency [11],Potency [12],Potency [13],activation [14],Potency [15],Potency [16]
NC[C@@H]1O[C@H](c2ccccc2)Cc2c1ccc(O)c2O,inactive,inactive,inactive,inactive,-1.5%,inactive,inactive,inactive,inactive,inactive,inactive,inactive,–,–,–,–,–
O=c1cc(-c2ccccc2F)[nH]c2cc3c(cc12)OCO3,inactive,inactive,–,–,–,inactive,inactive,inactive,inactive,–,–,inactive,inactive,inactive,–,–,–
CC(C)NC[C@H](O)COc1cccc2ccccc12,–,inactive,inactive,inactive,-4.73%,–,inactive,–,–,–,inactive,–,inactive,–,–,–,–
O=C(c1ccc2c(c1)OCCO2)N1CCCCC1,inactive,inactive,inactive,inactive,1.66%,–,inactive,–,inactive,inactive,inactive,inactive,inactive,–,-0.312% (inactive),inactive,inactive
CNCCc1cnc(CCC(c2ccccc2)c2ccccc2)[nH]1,–,inactive,–,–,–,inactive,inactive,inactive,inactive,inactive,–,–,inactive,–,–,–,–
C=C1C[C@@]23CC[C@H]4[C@@](C)(CCC[C@@]4(C)C(=O)O)[C@@H]2CC[C@]1(O)C3,inactive,inactive,inactive,inactive,-13.4%,inactive,inactive,–,inactive,inactive,inactive,inactive,inactive,–,–,–,–
Nc1nc2c(nc(Br)n2C2OC3COP(=O)(O)O[C@@H]3C2O)c(=O)[nH]1 (some centres not stated),inactive,inactive,–,inactive,2.34%,inactive,inactive,inactive,inactive,inactive,inactive,inactive,inactive,inactive,–,–,–
CC[n+]1c(/C=C/C=C2/N(C)c3ccccc3C2(C)C)sc2ccccc21,11.2 µM (active),inactive,inactive,–,–,inactive,–,–,19 µM (active),31.6 µM (active),3.16 µM (active),0.891 µM (active),inactive,2.31 µM (active),–,–,–
C[C@]12C=CC(=O)C=C1CC[C@@H]1C2=CC[C@]2(C)[C@@H](C(=O)CN3CCN(c4cc(N5CCCC5)nc(N5CCCC5)n4)CC3)CC[C@@H]12,inactive,inactive,inactive,inactive,-17.1%,–,inactive,inactive,inactive,–,inactive,inactive,inactive,–,–,–,–
CN1CCc2cc(Cl)c(O)cc2[C@@H](c2ccccc2)C1,inactive,inactive,inactive,inactive,5.24%,inactive,inactive,inactive,inactive,inactive,–,inactive,–,inactive,–,–,–
c1ccc(C(NCc2cccnc2)(c2ccccc2)c2ccccc2)cc1,inactive,4.11 µM (active),inactive,inactive,7.92%,inactive,inactive,–,inactive,–,–,–,–,–,–,–,–
CN(CC[C@@H](Oc1ccc(C(F)(F)F)cc1)c1ccccc1)CC(=O)O,inactive,inactive,inactive,–,–,inactive,inactive,–,inactive,–,inactive,inactive,inactive,inactive,–,–,–
CCc1ccc2c(-c3cccc(Cl)c3)nc(=O)n(CC)c2n1,inactive,inactive,inactive,inactive,1.57%,inactive,inactive,inactive,–,inactive,inactive,inactive,inactive,–,–,–,–
